Source: PubChem BioAssay (NCATS)
Inconclusive results are not listed. Active and inactive are the calls of the source. Calls follow the shape of the dose curve; as a rule, active = well fitted inhibition curve with a large enough effect; inconclusive = small, poorly fitted or top-dose-only effect; inactive = flat fitted curve, though single readings scatter.

What was measured:
Assay in all cases: qHTS profiling for inhibitors of Plasmodium falciparum proliferation (AID 504749); also: nearly all actives have a fitted effect of over 60% in size
Settings in all cases: P. falciparum in erythrocytes, SYBR Green DNA, 72 h; series mostly up to 28.7 µM
[1] = tested on: ATS95
Method in brief: (§1)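 Readout was DNA-dye fluorescence from lysed cultures, ex 485/em 535 nm. Parasitized red cells had grown 72 h with compound; data scaled between 0.29 uM artemisinin and DMSO wells and corrected using vehicle-only plates.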

[2] = tested on: C2A
Method in brief: as §1

[3] = tested on: CP185
Method in brief: as §1

[4] = tested on: CP191
Method in brief: as §1

[5] = tested on: CP192
Method in brief: as §1

[6] = tested on: CP194
Method in brief: as §1

[7] = tested on: CP201
Method in brief: as §1

[8] = tested on: CP211
Method in brief: as §1

[9] = tested on: CP215
Method in brief: as §1

[10] = tested on: CP203
Method in brief: as §1

Measured: Potency

c1ccc(C2CC2)c(OCC2=NCCN2)c1
not listed: [10]
inactive: all other assays above

Oc1ccccc1-c1ccccc1
not listed: [10]
inactive: all other assays above

CN1CCN(C(=O)O[C@H]2c3nccnc3C(=O)N2c2ccc(Cl)cn2)CC1
inactive: all assays above

Cn1c(CCCC(=O)O)nc2cc(N(CCCl)CCCl)ccc21
not listed: [10]
inactive: all other assays above

NCCc1cc(O)c(O)cc1O
inactive: all assays above

CC(=O)[C@H]1CC[C@H]2[C@@H]3CC[C@H]4C[C@H](O)CC[C@]4(C)[C@H]3C(=O)C[C@]12C
not listed: [10]
inactive: all other assays above

CCCC(C)(COC(N)=O)COC(=O)NC(C)C (stereo not drawn)
not listed: [10]
inactive: all other assays above

CC(C)=CC1C(C(=O)OCc2cccc(Oc3ccccc3)c2)C1(C)C (stereo not drawn)
not listed: [10]
inactive: all other assays above

CC(C)CC(N(C)C)C1(c2ccc(Cl)cc2)CCC1 (stereo not drawn)
not listed: [10]
inactive: all other assays above

CCC(C(N)=O)N1CCCC1=O (stereo not drawn)
inactive: all assays above

C#CCOC(C(=O)OCCN(C)C)(c1ccccc1)c1ccccc1
inactive: all assays above

OCCOc1ccccc1
not listed: [10]
inactive: all other assays above

CN(C)CCc1ccc(O)cc1
not listed: [10]
inactive: all other assays above

c1ccc2c(c1)OCC(C1=NCCN1)O2 (stereo not drawn)
inactive: all assays above

CC[N+]1(C)CCCC(OC(=O)C(O)(c2ccccc2)c2ccccc2)C1 (stereo not drawn)
not listed: [10]
inactive: all other assays above

Oc1cccc2cccnc12
not listed: [10]
inactive: all other assays above

NCC(CC(=O)O)c1ccc(Cl)cc1 (stereo not drawn)
not listed: [10]
inactive: all other assays above

NCC(O)c1ccc(O)cc1 (stereo not drawn)
not listed: [10]
inactive: all other assays above

CC1NCCOC1c1ccccc1 (stereo not drawn)
not listed: [10]
inactive: all other assays above

COc1ccc(C(=O)c2c(C)n(CCN3CCOCC3)c3ccccc23)cc1
not listed: [10]
inactive: all other assays above

O=C(NC(O)C(Cl)(Cl)Cl)NC(O)C(Cl)(Cl)Cl (stereo not drawn)
not listed: [10]
inactive: all other assays above

CCOP(=S)(OCC)Oc1cc(C)nc(C(C)C)n1
not listed: [10]
inactive: all other assays above
